# Measurements: PubChem BioAssay (Tox21)
# Results filed as inconclusive are left out. Entries that show only a call come without a potency. A number with no mark means an inactive call. Activity calls are given as the source filed them. Unless noted, the call rests on the fitted dose curve; in most records, active means well fitted curve in the direction sought with a large enough effect in the repeat runs; inconclusive means weak or mixed curves; inactive means no such curve, though single readings can be large; an effect the other way counts as inactive or inconclusive.
# Columns and labels:
# [1] = biological target: Retinoic acid receptor RXR-alpha (Homo sapiens) (UniProt P19793); assay: qHTS assay to identify small molecule agonists of the RXR signaling pathway (AID 1159527; calls by dose curve; further: nearly all actives have a fitted effect of over 35% in size); details: HEK293T RXRa-UAS-bla, beta-lactamase ratio, 16 h; series mostly up to 76.8 µM
# Procedure, shortened: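 GeneBLAzer RXR-alpha-UAS-bla HEK 293T cells in 2% charcoal-stripped FBS medium were exposed to compounds for 16 hr at 37 C in agonist mode. Beta-lactamase reporter read as 460/530 nm FRET ratio after 2 hr substrate loading.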
# [2] = qHTS assay to identify small molecule antagonists of the retinoid acid receptor (RAR) signaling pathway - cell viability counter screen (AID 1159551); details: C3RL4 cells viability, ATP luminescence (CellTiter-Glo), 6 h; series mostly up to 92.4 µM; further: nearly all actives have a fitted effect of over 35% in size
# Procedure, shortened: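 Following overnight attachment, C3RL4 reporter cells received DMSO-dissolved compounds and then retinol (1 uM final). Six hours later at 37 C, ATP content was measured by CellTiter-Glo luminescence.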
# [3] = qHTS assay to identify small molecule antagonists of the retinoic acid receptor (RAR) signaling pathway (AID 1159552; further: nearly all actives have a fitted effect of over 50% in size); details: C3RL4 RARE luciferase reporter, retinol-stimulated, 6 h; series mostly up to 92.4 µM
# Procedure, shortened: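 Retinol signaling pathway inhibitors screened in C3RL4 RARE-luciferase reporter cells seeded overnight at 37 C, then compounds added with 1 uM (final) retinol as pathway substrate. After 6 hr at 37 C, luciferase luminescence read after 30 min at room temperature.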
# [4] = qHTS assay to identify small molecule agonists of the retinoic acid receptor (RAR) signaling pathway (AID 1159553); details: C3RL4 RARE luciferase reporter, agonist, 6 h; series mostly up to 73.3 µM; further: potency means the concentration at half of the fitted maximal effect
# Procedure, shortened: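 Cell line C3RL4, RARE luciferase reporter. Treatment: compounds in DMSO, 6 hr, 37 C, 5% CO2, after overnight plating. Detection: luminescence, 30 min RT after reagent.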
# [5] = qHTS assay to identify small molecule antagonists of the estrogen related receptor (ERR) signaling pathway - cell viability counter screen (AID 1224818); details: ERR reporter cell line viability counter screen; series mostly up to 46.1 µM;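 further: viability measured after 17.5 h of compound exposure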
# Procedure, shortened: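 Here, ERR cells are plated at 2,000 cells per well, allowed 6 h to attach, and treated with compounds in DMSO for 17.5 h at 37 C. CellTiter-Fluor is then added and fluorescence read after 30 min.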
# [6] = qHTS assay to identify small molecule antagonists of the estrogen related receptor signaling pathway with the pleiotropic PPARgamma coactivator (PGC) cell viability counter screen (AID 1224822;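 further: viability read after 17.5 h compound exposure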); details: ERR/PGC reporter cell line viability counter screen; series mostly up to 46.1 µM
# Procedure, shortened: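 qHTS format, DMSO compound stocks pin-transferred onto PGC/ERR cells 6 h after plating; 17.5 h exposure at 37 C, then CellTiter-Fluor fluorescence.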
# [7] = qHTS assay to identify small molecule agonists of the RXR signaling pathway - cell viability counter screen (AID 1159529); details: RXR-alpha-bla HEK293T viability, CellTiter-Glo, 16 h; series mostly up to 76.8 µM; further: nearly all actives have a fitted effect of over 50% in size
# Procedure, shortened: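 RXR-alpha-UAS-bla HEK 293T cells in medium with 2% charcoal-stripped FBS were pre-incubated 5 hr, then compound-treated 16 hr at 37 C. Viability was read by CellTiter-Glo luminescence in the same wells as the beta-lactamase assay, with tetraoctyl ammonium bromide as positive control.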
# [8] = qHTS assay to identify small molecule antagonists of the estrogen related receptor (ERR) signaling pathway (AID 1224819;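 further: luminescence from an ERR-driven luciferase reporter measured with One-Glo reagent; nearly all actives have a fitted effect of over 50% in size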); details: ERR reporter cell line, luciferase inhibition; series mostly up to 46.1 µM
# Procedure, shortened: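 LOPAC library screened for antagonism as reduced One-Glo luminescence in ERR reporter cells (2,000/well). Compounds were added after 6 h pre-incubation and left 18 h at 37C; reading followed a 30 min room-temperature reagent step.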
# [9] = qHTS assay to identify small molecule agonists of the estrogen related receptor (ERR) signaling pathway (AID 1224820); details: ERR reporter cell line, luciferase agonist mode; series mostly up to 46.1 µM
# Procedure, shortened: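 ERR reporter cell line (from NTP), 2,000 cells/well, incubated 6 h before compound addition, then 18 h at 37 C. Luminescence measured 30 min after One-Glo reagent at room temperature.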
# Retinoic acid receptor RXR-alpha (Homo sapiens), sequence (P19793 whole entry, looked up): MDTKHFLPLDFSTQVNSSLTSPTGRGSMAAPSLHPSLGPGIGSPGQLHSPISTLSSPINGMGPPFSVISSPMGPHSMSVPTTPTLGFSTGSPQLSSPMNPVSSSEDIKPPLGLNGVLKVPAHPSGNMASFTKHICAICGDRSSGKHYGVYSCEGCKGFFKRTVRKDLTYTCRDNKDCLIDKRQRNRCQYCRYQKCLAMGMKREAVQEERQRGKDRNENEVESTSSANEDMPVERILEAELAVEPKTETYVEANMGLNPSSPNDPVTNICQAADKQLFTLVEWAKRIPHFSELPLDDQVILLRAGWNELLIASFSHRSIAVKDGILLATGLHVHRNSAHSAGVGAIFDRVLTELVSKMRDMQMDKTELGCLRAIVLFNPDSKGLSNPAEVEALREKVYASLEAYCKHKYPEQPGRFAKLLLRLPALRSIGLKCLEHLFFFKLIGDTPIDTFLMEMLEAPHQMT
compound,measurement,setting,value
CCCCCCCCCCCCCC,Potency,[1],inactive
same,outcome,[2],inactive
O=C(NCC(O)CO)c1c(I)c(C(=O)NCC(O)CO)c(I)c(N(CCO)C(=O)CO)c1I (centres undefined),Potency,[1],inactive
same,outcome,[2],inactive
same,outcome,[3],inactive
same,Potency,[4],inactive
CC(C)NCC(O)COc1ccc(COCCOC(C)C)cc1 (centres undefined),Potency,[1],inactive
same,outcome,[2],inactive
same,outcome,[5],inactive
same,outcome,[6],inactive
CCOC(=O)[C@H](CCc1ccccc1)N[C@@H](C)C(=O)N1C(=O)N(C)C[C@H]1C(=O)O,Potency,[1],inactive
same,outcome,[2],inactive
O=C1CCCC(=O)O1,Potency,[1],inactive
same,outcome,[2],inactive
same,outcome,[3],inactive
CC(C)OC(=O)CCCCC(=O)OC(C)C,Potency,[1],inactive
same,outcome,[2],inactive
same,outcome,[3],inactive
CN(CCOc1ccc(NS(C)(=O)=O)cc1)CCc1ccc(NS(C)(=O)=O)cc1,Potency,[1],inactive
same,outcome,[7],inactive
same,outcome,[2],inactive
same,outcome,[5],inactive
same,outcome,[6],inactive
C[C@@H]1O[C@@H](O[C@@H]2[C@@H](O)[C@H](OCCc3ccc(O)c(O)c3)O[C@H](CO[C@@H]3O[C@H](CO)[C@@H](O)[C@H](O)[C@H]3O)[C@H]2OC(=O)/C=C/c2ccc(O)c(O)c2)[C@H](O)[C@H](O)[C@H]1O,Potency,[1],inactive
same,outcome,[2],inactive
same,outcome,[3],inactive
same,Potency,[4],inactive
CCCCCCOc1ccccc1C(N)=O,Potency,[1],inactive
same,outcome,[2],inactive
same,outcome,[3],inactive
same,Potency,[4],13.3 µM (active)
CCCCCCN,Potency,[1],inactive
same,outcome,[2],inactive
same,outcome,[3],inactive
O=C(O)c1cc(Br)c(O)c(Br)c1,Potency,[1],inactive
same,outcome,[2],inactive
same,outcome,[3],inactive
CNC(=O)[C@H]1O[C@@H](n2cnc3c(NCc4cc(Cl)ccc4OCc4cc(C)no4)ncnc32)[C@H](O)[C@@H]1N,Potency,[1],inactive
same,outcome,[2],inactive
N#Cc1ccc(C(=O)O)cc1,Potency,[1],inactive
same,outcome,[2],inactive
Cc1[nH]cnc1-c1ccc(Cl)cc1,Potency,[1],inactive
same,outcome,[2],inactive
same,outcome,[3],inactive
COc1cc2c(cc1OC)[C@@H]1CC(=O)[C@@H](CC(C)C)CN1CC2,Potency,[1],inactive
same,outcome,[2],inactive
O=C(NCCc1c[nH]c2ccccc12)c1cccnc1,Potency,[1],inactive
same,outcome,[2],inactive
same,outcome,[3],inactive
same,Potency,[4],21.1 µM (active)
Cc1ccc(C=O)cc1C,Potency,[1],inactive
same,outcome,[2],inactive
CCCCNC1CC(C)(C)NC(C)(C)C1,Potency,[1],inactive
same,outcome,[2],inactive
CC1=C(C(=O)O)N2C(=O)[C@@H](NC(=O)[C@H](N)c3ccc(O)cc3)[C@H]2SC1,Potency,[1],inactive
same,outcome,[2],inactive
same,outcome,[3],inactive
same,Potency,[4],inactive
Oc1cn2c(n1)Nc1ccc(Cl)c(Cl)c1C2,activation,[1],5.44% [at 15.8 µM]
same,"activity change, negative = cytotoxicity",[2],3.75% [at 19 µM]
COC(=O)CCCCCCCC(=O)OC,Potency,[1],inactive
same,outcome,[2],inactive
same,outcome,[3],inactive
O=C1O[C@@H]2[C@@H](O)[C@H](O)O[C@@H]2[C@H]1O,Potency,[1],inactive
same,outcome,[2],inactive
COCCc1ccc(OCC2CO2)cc1 (centres undefined),Potency,[1],inactive
same,outcome,[2],inactive
same,outcome,[3],inactive
O=C(OCc1ccccc1)C(=O)OCc1ccccc1,outcome,[7],inactive
same,outcome,[2],inactive
CCCC(=O)C(C)=O,Potency,[1],inactive
same,outcome,[2],inactive
CCCCCCCCC1CCC(=O)O1 (centres undefined),Potency,[1],inactive
same,outcome,[2],inactive
same,outcome,[3],inactive
Cc1ccsc1/C=C/C1=NCCCN1C,outcome,[7],inactive
same,outcome,[2],inactive
CN1CCN(CC(=O)N2c3ccccc3C(=O)Nc3cccnc32)CC1,activation,[1],4.73% [at 6.98 µM]
same,"activity change, negative = cytotoxicity",[2],0.488% [at 8.39 µM]
same,outcome,[5],inactive
same,outcome,[8],inactive
same,outcome,[9],inactive
same,outcome,[6],inactive
CNS(=O)(=O)CCc1ccc2[nH]cc(C3CCN(C)CC3)c2c1,outcome,[7],inactive
same,outcome,[2],inactive
same,outcome,[5],inactive
same,outcome,[6],inactive
CN(C)C(=O)CNC(=O)Cc1ccccc1,outcome,[7],inactive
same,outcome,[2],inactive
CC(C)CC(C)CC(C)CC(C)COC(=O)c1ccccc1C(=O)OCC(C)CC(C)CC(C)CC(C)C (centres undefined),outcome,[7],inactive
same,outcome,[2],inactive
same,outcome,[3],inactive
CCCCCCCCCC(C)=O,outcome,[7],inactive
same,outcome,[2],inactive
same,outcome,[3],inactive
CCOCCOCCOCC,outcome,[7],inactive
same,outcome,[2],inactive
same,outcome,[3],inactive
CC(C)(C)NC(N)=O,outcome,[7],inactive
same,outcome,[2],inactive
Nc1ncnc(Nc2ccccc2)n1,outcome,[7],inactive
same,outcome,[2],inactive
same,outcome,[3],inactive
O=C(OCC(O)CO)c1ccccc1Nc1ccnc2c(C(F)(F)F)cccc12 (centres undefined),outcome,[7],inactive
same,outcome,[2],inactive
same,Potency,[4],inactive
CC(N)C(=O)OC(C)(C)Cc1ccc(Cl)cc1 (centres undefined),outcome,[7],inactive
same,outcome,[2],inactive
same,outcome,[3],inactive
same,Potency,[4],inactive
CC[C@H](C)C(=O)O[C@H]1C[C@H](O)C=C2C=C[C@H](C)[C@H](CC[C@@H](O)C[C@@H](O)CC(=O)O)[C@H]21,outcome,[7],inactive
same,outcome,[2],inactive
same,outcome,[3],inactive
CCOc1cc(NC(C)=O)ccc1C(=O)OC,outcome,[2],inactive
CC(=O)Nc1ccc(S(=O)(=O)Cl)cc1,outcome,[2],inactive
O=C(Nc1ccc(Cl)c(Cl)c1)C1CC1,outcome,[7],inactive
same,outcome,[2],inactive
same,outcome,[3],inactive
same,Potency,[4],inactive
